Inconclusive results are not listed. Calls of active or inactive are those of the source. Rule for the calls: active = hit-call score of the fitted dose curve at least 0.9, where 1 is the maximum; inconclusive = response in the unintended direction; inactive = score below 0.9.
These compounds were tested against human Vitamin D Receptor (VDR), VDR (gene 7421) (UniProt P11473) (assay: ATG_VDR_TRANS: Attagene TRANS-FACTORIAL HepG2 Assay for human Vitamin D Receptor (VDR) (AID 2283022)).
Method in brief: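 Fluorescence of labelled reporter cDNA fragments, resolved by capillary electrophoresis, gives mRNA induction after 24 h treatment of HepG2 cells carrying transfected Gal4-fusion reporter units. Activity is fitted in the positive direction with DMSO as baseline.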

Sequence of human Vitamin D Receptor (VDR), VDR (gene 7421) (P11473 whole entry, looked up, the tested form may be a part): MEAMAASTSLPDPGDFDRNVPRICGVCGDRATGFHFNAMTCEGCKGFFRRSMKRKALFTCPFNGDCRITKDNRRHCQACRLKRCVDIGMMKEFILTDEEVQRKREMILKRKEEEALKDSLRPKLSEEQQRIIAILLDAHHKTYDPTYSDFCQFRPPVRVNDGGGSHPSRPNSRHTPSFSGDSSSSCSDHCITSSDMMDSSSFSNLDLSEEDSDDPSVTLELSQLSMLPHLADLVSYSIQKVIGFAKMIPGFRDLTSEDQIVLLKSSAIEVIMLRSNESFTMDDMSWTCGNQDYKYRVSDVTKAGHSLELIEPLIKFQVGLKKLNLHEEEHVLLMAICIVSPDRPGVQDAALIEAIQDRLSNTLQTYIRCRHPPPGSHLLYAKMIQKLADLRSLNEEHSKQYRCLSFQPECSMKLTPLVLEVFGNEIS

outcome, inactive:
CC(C)=CCCC(C)CCOC=O (stereo not drawn)
COS(=O)(=O)O
C1CCOC1
C=CCN(CC=C)CC=C
CCCCC1CCC(O)CC1 (stereo not drawn)
CCCCCCCCCCCC(=O)OC[C@@H](O)[C@H]1OC[C@H](O)[C@H]1O
CCC(C)S (stereo not drawn)
COc1cc([C@@H]2c3cc4c(cc3[C@@H](O[C@@H]3O[C@@H]5CO[C@@H](C)O[C@H]5[C@H](O)[C@H]3O)[C@H]3COC(=O)[C@H]23)OCO4)cc(OC)c1O
CCCCOCC
OCc1cccc(Oc2ccccc2)c1
CC(C)OCCO
CC(C)=CCCC(C)CC(=O)O (stereo not drawn)
CCCC[O][Al]([O]CCCC)[O]CCCC
C=CC(C)C#N (stereo not drawn)
C=COCCOCCOC=C
CCCCC(CC)COC(=O)c1ccc(O)cc1 (stereo not drawn)
CCCC1O[C@@H]2C[C@H]3[C@@H]4CCC5=CC(=O)C=C[C@]5(C)[C@H]4[C@@H](O)C[C@]3(C)[C@]2(C(=O)CO)O1 (stereo partly drawn)
[Cl][Au]([Cl])[Cl]
O=[N+]([O-])c1cccc(Cl)c1
CC1=NN(c2ccc(S(=O)(=O)O)cc2)C(=O)C1
Nc1c(Cl)cc(Cl)cc1[N+](=O)[O-]
CSc1c(Cl)c(Cl)c(Cl)c(Cl)c1Cl
Cc1ccc(OC(=O)c2ccccc2O)cc1
COCCOCCOCCO
N[C@@H](Cc1cc(I)c(Oc2cc(I)c(O)c(I)c2)c(I)c1)C(=O)O
C#CC(C)N(C)C(=O)Nc1ccc(Cl)cc1 (stereo not drawn)
COC(=O)C=C(C)CCC=C(C)C
CCNCCO
CC(=O)C(C)O (stereo not drawn)
CC1(C)COCN1
O=CCc1ccccc1
O=C(O)CCCCCCCCC(=O)O
CCCCCC(=O)CC

— PubChem BioAssay (EPA / NIEHS)
